Measurements taken from the supplement of paper PMC7366291.
Where a name gives a salt, the structure may show the parent alone. ± gives the standard deviation or the standard deviation of the averaged measurements.

Key:
Conditions in all cases: 25 µM; exposure: 24-48 hpf
[1] = system: Danio rerio Tg(wt1b:EGFP) embryo, pronephros; assay: glomerular separation, fold change vs DMSO control; higher = glomeruli further apart (abnormal)
Outline: (§1)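 Distances and angles describing the pronephros were computed by a Fiji macro from 16 reference points set manually on maximum projections of dorsal images. These images came from dechorionated Tg(wt1b:EGFP) zebrafish embryos held in agarose-filled 96-well plates after exposure to 25 μM compound in 0.5% DMSO, in HEPES-buffered E3 with 0.003% PTU, from 24 to 48 hpf at 28.5°C. Any value more than 2 SD from the feature mean was excluded. Features are stated as fold change relative to the mean of same-day DMSO-treated embryos.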

[2] = system: Danio rerio Tg(wt1b:EGFP) embryo, pronephros; assay: glomerular width (mean of left and right), fold change vs DMSO control; higher = wider glomerulus
Outline: as §1

[3] = system: Danio rerio Tg(wt1b:EGFP) embryo, pronephros; assay: fraction of imaged embryos annotated as normal kidney; higher = less nephrotoxic; extreme values may be limits of the assay
Outline: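 Zebrafish embryos carrying Tg(wt1b:EGFP) were dechorionated and exposed to 25 μM compound (0.5% DMSO) between 24 and 48 hpf at 28.5°C. Their pronephroi were imaged by widefield fluorescence, and each embryo was classed by hand from maximum projections. The measure is the fraction of embryos per treatment falling in the normal-kidney category.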

[4] = system: Danio rerio Tg(wt1b:EGFP) embryo, pronephros; assay: pronephric angle neck segment to proximal convoluted tubule (mean of left and right), fold change vs DMSO control; higher = larger pronephric angle
Outline: as §1

Row | Compound | glomerular separation [1] | glomerular width [2] | fraction of imaged embryos annotated as normal kidney [3] | pronephric angle neck segment [4]
1 | CN(C)[C@@H]1C(O)=C(C(N)=O)C(=O)[C@@]2(O)C(O)=C3C(=O)c4c(O)cccc4[C@@](C)(O)[C@H]3C[C@@H]12 [Tetracycline hydrochloride] | 1.33 ± 0.62 | 1.06 ± 0.042 | 0.778 | 0.9721 ± 0.0096
2 | CC[C@H]1OC(=O)[C@H](C)[C@@H](O[C@H]2C[C@@](C)(OC)[C@@H](O)[C@H](C)O2)[C@H](C)[C@@H](O[C@@H]2O[C@H](C)C[C@H](N(C)C)[C@H]2O)[C@](C)(O)C[C@@H](C)CN(C)[C@H](C)[C@@H](O)[C@]1(C)O [Azithromycin] | 0.933 ± 0.41 | 0.945 ± 0.022 | 1 | 1.012 ± 0.0055
3 | CN(C/C=C/c1ccccc1)Cc1cccc2ccccc12 [Naftifine hydrochloride] | 1.03 ± 0.34 | 0.96 ± 0.044 | 0.9 | 0.982 ± 0.078
4 | CCCc1nc(C)c2c(=O)nc(-c3cc(S(=O)(=O)N4CCN(CC)CC4)ccc3OCC)[nH]n12 [Vardenafil] | 1.24 ± 0.46 | 1.02 ± 0.021 | 0.667 | 0.981 ± 0.041
5 | CCN(CC)C(=O)N1CCN(C)CC1 [Diethylcarbamazine citrate] | 0.96 ± 0.28 | 0.958 ± 0.028 | 0.909 | 1.05 ± 0.02
6 | CN(Cc1cnc2nc(N)nc(N)c2n1)c1ccc(C(=O)N[C@@H](CCC(=O)O)C(=O)O)cc1 (racemic) [Amethopterin (R,S)] | 1.29 ± 0.49 | 0.996 ± 0.022 | 0.75 | 1.03 ± 0.036
7 | Cc1cc(O)c(C(=O)N[C@@H](C(=O)N[C@@H]2C(=O)N3C(C(=O)O)=C(CSc4nnnn4C)CS[C@H]23)c2ccc(O)cc2)cn1 [Cefpiramide] | 1.22 ± 0.39 | 0.985 ± 0.089 | 0.833 | 0.9442 ± 0.0043
8 | CCCCCNC(=N)N/N=C/c1c[nH]c2ccc(OC)cc12 [Tegaserod maleate] | 1.26 ± 0.31 | 0.997 ± 0.032 | 0.7 | 0.963 ± 0.048
9 | CC(C[N+](C)(C)C)OC(N)=O (stereo not given) [Bethanechol chloride] | 0.946 ± 0.32 | 1.023 ± 0.0027 | 0.833 | 0.998 ± 0.024
10 | CCOC(=O)Nc1ccc2c(c1)N(C(=O)CCN1CCOCC1)c1ccccc1S2 [Moricizine hydrochloride] | 0.635 ± 0.18 | 1.04 ± 0.013 | 0.833 | 0.993 ± 0.055
11 | CC[C@H](c1ccc(O)cc1)[C@@H](CC)c1ccc(O)cc1 [Hexestrol] | 1.04 ± 0.38 | 0.94 ± 0.029 | 0.25 | 1.22 ± 0.08
12 | CC(=O)NCCCS(=O)(=O)O [Acamprosate calcium] | 1.02 ± 0.41 | 1.02 ± 0.022 | 0.75 | 0.991 ± 0.053
13 | O=C(O)COC(=O)Cc1ccccc1Nc1c(Cl)cccc1Cl [Aceclofenac] | 3.56 ± 1.8 | 1 ± 0.16 | 0.25 | 1.24 ± 0.15
14 | NCCc1ccc(O)c(O)c1 [Dopamine hydrochloride] | 1.08 ± 0.44 | 1.05 ± 0.054 | 0.917 | 1.011 ± 0.005
15 | Nc1nc2c(ncn2COC(CO)CO)c(=O)[nH]1 [Ganciclovir] | 0.62 ± 0.26 | 1.009 ± 0.0021 | 0.917 | 0.998 ± 0.018
16 | CN(C)CCOC(C)(c1ccccc1)c1ccccn1 (stereo not given) [Doxylamine succinate] | 1.15 ± 0.53 | 0.9589 ± 0.009 | 0.818 | 1.01 ± 0.065
17 | CCOC(=O)C1=C(COCCN)NC(C)=C(C(=O)OC)C1c1ccccc1Cl (stereo not given) [Amlodipine] | 0.923 ± 0.2 | 1.03 ± 0.085 | 1 | 0.983 ± 0.029
18 | Cn1c(NCCN(CCO)CCCc2ccc([N+](=O)[O-])cc2)cc(=O)n(C)c1=O [Nifekalant] | 0.925 ± 0.31 | 0.965 ± 0.033 | 0.833 | 0.9169 ± 0.0049
19 | CC(=O)NS(=O)(=O)c1ccc(N)cc1 [Sulfacetamide sodic hydrate] | 0.937 ± 0.25 | 1.05 ± 0.057 | 1 | 0.9887 ± 0.0093
20 | COc1cc(NC(C)CCCN)c2ncccc2c1 (stereo not given) [Primaquine diphosphate] | 1.04 ± 0.21 | 1.04 ± 0.079 | 1 | 1.01 ± 0.074
21 | CC(=O)Nc1ccc(OCC(O)CNC(C)C)cc1 (stereo not given) [Practolol] | 1.01 ± 0.36 | 0.986 ± 0.081 | 0.833 | 1.02 ± 0.051
22 | CC(C)[C@H](N)C(=O)OCCOCn1cnc2c(=O)nc(N)[nH]c21 [Valacyclovir hydrochloride] | 0.851 ± 0.28 | 1 ± 0.066 | 0.917 | 0.955 ± 0.044
23 | CC(=O)Nc1c(I)c(C(=O)N[C@H]2C(O)O[C@H](CO)[C@@H](O)[C@@H]2O)c(I)c(N(C)C(C)=O)c1I (stereo not given in full) [Metrizamide] | 0.874 ± 0.3 | 1.11 ± 0.1 | 0.833 | 0.988 ± 0.025
24 | O=C(Oc1cccc2cccnc12)c1ccccc1 [Benzoxiquine] | 3.04 ± 1.1 | 0.56 ± 0.11 | 0.0833 | 1.1 ± 0.022
25 | N=C(N)NC(=O)c1nc(Cl)c(N)nc1N [Amiloride hydrochloride dihydrate] | 0.835 ± 0.27 | 0.978 ± 0.074 | 0.583 | 0.985 ± 0.023
